High-throughput results: PubChem, National Center for Advancing Translational Sciences (NCATS)
SW480 rerep – A quantitative high throughput screen for small molecules that induce DNA re-replication in SW480 colon adenocarcinoma cells; SW480 DNA re-replication, Hoechst DNA content imaging, 48 h; 340,000 compounds, 1.8% hits; Potency, µM (series often up to 46.1 µM), most hits filed as activators; further: nearly all actives have a fitted effect of over 55% in size
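Readout is total intensity of Hoechst-stained nuclei, excited at 405 nm and collected at 500-530 nm. Compound treatment lasted 48 hr at 37 C in 5% CO2 before staining.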
KB-3-1 tox – qHTS assay for MDR1-selective chemotherapeutics: Primary screen using the parental adenocarcinoma cell KB-3-1; 400,000 compounds, 1.4% hits; KB-3-1 viability, CellTiter-Glo ATP luminescence, 72 h; Potency, µM (series often up to 46.1 µM), hits mostly cytotoxic; AID 1347075, 2019; further: nearly all actives have a fitted effect of over 60% in size
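Parental KB-3-1 viability, qHTS format: 72 h compound exposure, 37 °C; CellTiter-Glo; media-only wells and DMSO plates as controls; concentration-effect fits on corrected data.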
hERG WT inh – qHTS for Inhibitors of KCHN2 3.1: Wildtype qHTS | U2OS, BacMam KCNH2, thallium flux FluxOr; stronger effect = lower value | activity change, % at 1.84 µM | 340,000 compounds, 0.37% hits | AID 720551, 2013;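 active means maximum activity change below -70%; inconclusive means maximum activity change between -70% and -50%; inactive means maximum activity change above -50%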
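U2OS cells transduced with wild-type KCNH2 virus are loaded with FluxOr dye for 45 min, and thallium flux is measured in kinetic reads before and after stimulation buffer. Rate constants are normalized to DMSO controls.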
MCF10A rereplic – A quantitative high throughput screen for small molecules that induce DNA re-replication in MCF 10a normal breast cells; MCF 10A DNA re-replication, Hoechst nuclear intensity, 48 h; Potency, µM (highest dose often 46.1 µM), actives largely listed as activators; 350,000 compounds, 2.9% hits; AID 624296, 2012; further: nearly all actives have a fitted effect of over 50% in size
KCNH2 3.1 inh – qHTS for Inhibitors of KCHN2 3.1: Mutant qHTS | Potassium voltage-gated channel subfamily H member 2, brain isoform KCNH2 3.1 (human) | U2OS KCNH2 3.1, thallium flux FluxOr; stronger effect = lower value | activity change, % (tested at about 1.8 µM) | 340,000 compounds, 0.95% hits;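 active means maximum activity change below -70%; inconclusive means maximum activity change from -70% to -50%; inactive means maximum activity change above -50%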;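 further: thallium influx rate constant from kinetic fluorescence after stimulation buffer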
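Channel expression came from 3.1 mutant virus (1.77 x 10^8 /mL) applied to suspended U2OS cells for 4 h. Flux was tracked with FluxOr dye plus Red40 quencher, and kinetic rate constants normalized to controls.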
KB-V1 cytotox – qHTS assay for MDR1-selective chemotherapeutics: Primary screen using the drug-selected MDR subline cells KB-V1; 400,000 compounds, 3.4% hits; AID 1347076, 2019; KB-V1 MDR cells viability, CellTiter-Glo, 72 h; Potency, µM (titrated, usually from 46.1 µM), usual class: cytotoxic; further: nearly all actives have a fitted effect of over 60% in size
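KB-V1, DMEM (no phenol red) + 10% FBS; cpd pin-transferred, titration series; 72 h, 37 degrees C; CellTiter-Glo, luminescence. Data normalized, curve-fit.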
Large screens that a line does not name were inactive. A selection: hits, their analogues and other compounds. The true share with any hit is near 7.6%. Unless noted, the call rests on the fitted dose curve; in most records, active means well fitted curve in the direction sought with a large enough effect; inconclusive means small, poorly fitted or top-dose-only effect, or another doubt; inactive means no such curve, though single readings can be large; an effect the other way counts as inactive or inconclusive.

CC(C)C(=O)Nc1ccc(C(=O)NNC(=O)CCc2ccccc2)cc1	KCNH2 3.1 inh -76.4
Cc1ccccc1NC(=O)N1CCN(C/C=C/c2ccccc2)CC1	KCNH2 3.1 inh -85.6
CC1CC(C)(C)NC(=S)N1CCCC(=O)Nc1ccc(Br)cc1 (stereo not drawn)	KB-V1 cytotox 23µM
O=C(Nc1ccccc1)[C@@H]1CCCN1S(=O)(=O)c1ccc(Cl)cc1	KB-3-1 tox inconclusive
O=C(C1CCCO1)N1CCN(S(=O)(=O)c2cc(F)ccc2F)CC1 (stereo not drawn)	none
Cc1cc(C)n(CCNc2nc3nonc3nc2N2CCCCC2)n1	none
O=C(CNCc1ccc(Cl)cc1)Nc1ccc(C(=O)N2CCCCC2)cc1	none
O=C(NCC1(O)CCCCC1)C1CCC(=O)N(Cc2cccc(C(F)(F)F)c2)C1 (stereo not drawn)	none (no result: KB-3-1 tox, KB-V1 cytotox)
O=C(Nc1nnc(-c2ccc(F)cc2)o1)c1cccc([N+](=O)[O-])c1	SW480 rerep inconclusive
COc1ccc([C@H]2CN(c3ccc(OC)cc3)C(=O)[C@@H]2CC(=O)Nc2ccc(Br)cc2)cc1	KB-3-1 tox inconclusive, KB-V1 cytotox 16µM (no result: SW480 rerep, MCF10A rereplic)
CCCOc1ccccc1/C=C1\SC(N2CCCCC2)=NC1=O	KB-3-1 tox 7.3µM, MCF10A rereplic inconclusive
c1ccc(-c2ccc3c(c2)c2c4n3CCN=C4CCC2)cc1	SW480 rerep inconclusive, KB-3-1 tox inconclusive, MCF10A rereplic 8.2µM, KB-V1 cytotox 10.3µM
COc1ccc(C(=O)COc2nc(C)cc(C)c2C#N)cc1	KB-3-1 tox inconclusive, KB-V1 cytotox 13µM
O=C(CCC(=O)N1CCN(c2ccccc2)CC1)Nc1nnc(C2CCCCC2)s1	none
O=C(Cn1cnc([N+](=O)[O-])c1)NCCc1ccccc1	KB-V1 cytotox inconclusive
COc1ccc2c(c1)c1c(c(=O)n(CCc3ccccc3)c(=O)n1Cc1cccc(Cl)c1)n2C	none (no result: SW480 rerep, hERG WT inh, MCF10A rereplic, KCNH2 3.1 inh)
O=C1NC(=S)SC1=Cc1cccs1	MCF10A rereplic inconclusive
Cc1nc2ccccc2c(=O)n1/N=C/c1cn[nH]c1-c1ccccc1	KB-3-1 tox inconclusive
COc1ccccc1NC(=O)Nc1nc(CC(=O)N2CCN(c3ccc(F)cc3)CC2)cs1	MCF10A rereplic inconclusive, KB-V1 cytotox inconclusive
O=C(NCCCNC(=O)c1ccco1)c1ccc(F)cc1	none
N#CC(CC(=O)c1ccc(Cl)cc1)c1ccccc1 (stereo not drawn)	KB-V1 cytotox 16µM
N#CCCN(C(=O)COc1ccc(C#N)cc1)c1ccc(F)cc1	SW480 rerep inconclusive
COc1cc(/C=C/C(=O)c2ccc3c(c2)OCO3)cc(OC)c1OC	KB-3-1 tox inconclusive, KB-V1 cytotox 21µM
CN(C)/C=N/C1=C(C#N)C(c2cccs2)c2ccc3ccccc3c2O1 (stereo not drawn)	SW480 rerep 5.2µM, KB-3-1 tox 2.6µM, MCF10A rereplic inconclusive, KB-V1 cytotox 5.8µM
COc1ccc2c(CC(=O)Nc3ccccc3N3CCOCC3)coc2c1	none
O=C(Nc1ccc(N2CCCCC2)c(S(=O)(=O)Nc2ccccc2Cl)c1)c1cccnc1	SW480 rerep inconclusive, MCF10A rereplic 18µM (no result: KB-3-1 tox, KB-V1 cytotox)
Cc1nc(NC(=O)C2CC2)sc1C(=O)Nc1ccccc1Cl	KB-V1 cytotox inconclusive
COc1ccc(-c2csc3ncnc(N4CCN(c5ccccc5[N+](=O)[O-])CC4)c23)cc1	SW480 rerep inconclusive, MCF10A rereplic 16µM (no result: KB-3-1 tox, KB-V1 cytotox)
CCOc1ccc(CN(C)C(=O)[C@H](Cc2ccccc2)NC(=O)OCc2ccccc2)cc1OC	KB-3-1 tox inconclusive, MCF10A rereplic inconclusive, KB-V1 cytotox 10.3µM
O=C(NCc1cccc(C(F)(F)F)c1)c1cccc2c1C(=O)c1ccc(N3CCC(Cc4ccccc4)CC3)cc1S2(=O)=O	MCF10A rereplic 5.8µM
CCOC(=O)CNC(=S)n1ncnc1N	SW480 rerep 5.8µM
Cc1cc(C(=O)Nc2sc3c(c2C#N)CCC3)no1	SW480 rerep inconclusive, KB-3-1 tox inconclusive, MCF10A rereplic 8.2µM, KB-V1 cytotox 16µM
Cc1cc(NC(=O)CSc2nnc(-c3ccccc3)c(-c3ccccc3)n2)no1	SW480 rerep 3.7µM, KB-3-1 tox 7.3µM, MCF10A rereplic 12µM, KB-V1 cytotox 5.2µM
CCn1ccc(C(=O)NC2=NCCS2)n1	SW480 rerep 23µM
CCc1nnc(NC(=O)CSc2nnc(-c3ccccc3O)n2-c2ccc(C)cc2C)s1	SW480 rerep 18µM, KB-3-1 tox inconclusive, MCF10A rereplic 9.2µM, KB-V1 cytotox 18µM
C[C@H](CO)N1C[C@H](C)[C@@H](CN(C)C(=O)NC2CCCCC2)Oc2ccc(NC(=O)Cc3ccccc3)cc2C1=O	none (no result: KCNH2 3.1 inh)
O=C(COC(=O)c1ccccc1)Nc1ncc([N+](=O)[O-])s1	none
COc1ccc(NC(=O)Nc2cccc3c2O[C@H](CN(C)S(=O)(=O)c2cn(C)cn2)[C@@H](C)CN([C@H](C)CO)C3=O)cc1	none
Cc1cc(C)c(NC(=O)CSc2nc3ccc(NC(=O)CSc4nnnn4Cc4ccccc4)cc3s2)c(C)c1	hERG WT inh inconclusive, KB-V1 cytotox 6.5µM
COc1ccc(O)c(C(=O)c2cc(C(=O)NCCc3ccccc3)c(=O)n(CCc3ccccc3)c2)c1	KB-V1 cytotox 2.06µM
COc1ccccc1-c1sc2cc3c(cc2c1C#Cc1ccccn1)OCO3	MCF10A rereplic inconclusive
CCc1ccc(NC2=CC(=O)C(=O)c3ccccc32)cc1	SW480 rerep 7.3µM, KB-3-1 tox 18µM, MCF10A rereplic 9.2µM, KB-V1 cytotox 16µM
O=C(N/N=C/c1cc(Br)cc(Br)c1O)c1cccc(S(=O)(=O)N2CCOCC2)c1	SW480 rerep 0.65µM, KB-3-1 tox inconclusive
COc1ccc(Nc2nc(-c3ccc(OC)cc3)cs2)cc1	KB-V1 cytotox inconclusive
O=C(CCl)Nc1cccc(S(=O)(=O)NC2=NCCCCC2)c1	KB-3-1 tox inconclusive, MCF10A rereplic inconclusive, KB-V1 cytotox inconclusive
COC(=O)c1cc(CSc2nnc(NC3CCCCC3)s2)oc1C	KB-3-1 tox inconclusive, KB-V1 cytotox 20.6µM
NC(=O)C1(N2CCCCC2)CCN(CC(=O)Nc2ccc(Oc3ccccc3)cc2)CC1	KB-3-1 tox inconclusive, KB-V1 cytotox 13µM (no result: KCNH2 3.1 inh)
COc1ccc(-c2csc(NC(=O)Cc3ccccc3)n2)cc1OC	none
COCCNC(=O)C1(C)CCCN(C(=O)c2cccc(C#N)c2)C1 (stereo not drawn)	none (no result: SW480 rerep, hERG WT inh, MCF10A rereplic, KCNH2 3.1 inh)
CC1(C)CC(N(Cc2ccc(F)cc2)C(=O)c2ccc(F)cc2)CCO1 (stereo not drawn)	none
COC(=O)c1cc(NC(=O)CN(c2cccc(OC)c2)S(=O)(=O)c2ccccc2)ccc1Cl	KB-3-1 tox 16µM, KB-V1 cytotox 1.5µM
